This note sets out measurements from PubChem BioAssay (EPA / NIEHS).

A word on the AC50: it is the concentration at which the activity in the assay is half-maximal.

For assay [1], the target named is human Thromboxane A2 Receptor (TXA2), TBXA2R (gene 6915) (UniProt P21731). As to the kind of experiment: NVS_GPCR_hTXA2: NovaScreen (NVS) G Protein-Coupled Receptor Assay for human Thromboxane A2 Receptor (TXA2) (AID 2283282).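 Further: actives reduce bound radioligand signal relative to DMSO baseline.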 In outline: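 Biochem binding, human platelets, cell-free; competitive radioligand displacement; 1 h; filter radiodetection. 25 uM duplicate primary, conc. series secondary; DMSO neg. ctrl.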

Assay [2] has as its target human Serotonin, 5-Hydroxytryptamine Receptor 7 (5HT7), HTR7 (gene 3363) (UniProt P34969). Briefly: NVS_GPCR_h5HT7: NovaScreen (NVS) G Protein-Coupled Receptor Assay for human Serotonin, 5-Hydroxytryptamine Receptor 7 (5HT7) (AID 2283255).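 Further: hits reduce specific radioligand binding relative to DMSO.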 The gist of the method:
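Filter-bound radioactivity counted after 1 h, with loss of specific radioligand binding fitted against DMSO. Membrane protein came from CHO cells expressing human 5HT7. Chemicals were tested first at 25 uM in duplicate, then in concentration series if active.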

In assay [3] the target is human Neuropeptide Receptor Y1 (NPY1), NPY1R (gene 4886) (UniProt P25929). As to the kind of experiment: NVS_GPCR_hNPY1: NovaScreen (NVS) G Protein-Coupled Receptor Assay for human Neuropeptide Receptor Y1 (NPY1) (AID 2283276). The gist of the method:
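Displacement of specific radioligand from NPY1 receptor of SK-N-MC origin, read by filtration and scintillation after 1 h. Compounds first tested at 25 uM in duplicate, then actives in concentration series; signal loss relative to DMSO.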

Assay [4] deals with rat Gamma-Aminobutyric Acid Type A Receptor, Non-Selective (GABAR-NonSelective), Gabra1 (gene 29705) (UniProt P62813). Briefly: NVS_LGIC_rGABAR_NonSelective: NovaScreen (NVS) Ligand-Gated Ion Channel Assay for rat Gamma-Aminobutyric Acid Type A Receptor, Non-Selective (GABAR-NonSelective) (AID 2283326). The gist of the method:
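Compounds were first screened in duplicate at 25 uM, with actives run as singleton concentration series (max 50 uM). Binding of a radioligand to rat whole-brain GABA-A preparation was measured by filtration and scintillation counting after 1 h, DMSO baseline.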

The target in assay [5] is bovine Gamma-Aminobutyric Acid Type A Receptor Agonist (GABAR Agonist), GABRA1 (gene 780973) (UniProt P08219). Briefly: NVS_LGIC_bGABAR_Agonist: NovaScreen (NVS) Ligand-Gated Ion Channel Assay for bovine Gamma-Aminobutyric Acid Type A Receptor Agonist (GABAR Agonist) (AID 2283338). In outline: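 Radioligand binding to bovine cerebellar membranes in agonist format, read by filter-based scintillation counting after 1 h. Primary screen in duplicate at 25 uM, with actives followed in concentration series. Gain of signal versus DMSO.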

Assay [6] concerns the target human Adenosine A1 Receptor (AdoRA1), ADORA1 (gene 134) (UniProt P30542). As to the kind of experiment: NVS_GPCR_hAdoRA1: NovaScreen (NVS) G Protein-Coupled Receptor Assay for human Adenosine A1 Receptor (AdoRA1) (AID 2283254). The gist of the method:
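Radioligand binding was run on human cortical membranes, cell-free, with filter-based scintillation counting 1 h after dosing. The primary screen was duplicate at 25 uM, followed by concentration series. Signal loss versus DMSO was fitted positive-direction.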

The target of assay [7] is D(1A) dopamine receptor (Homo sapiens) (UniProt P21728). Briefly: NVS_GPCR_hDRD1: NovaScreen (NVS) G Protein-Coupled Receptor Assay for human Dopamine Receptor D1 (DRD1) (AID 2283269). The gist of the method:
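Radioligand displacement binding on membranes/protein extracted from HEK293 expressing human D1, cell-free; read 1 h after dosing by filter-based scintillation counting. Primary screen in duplicate at 25 uM, actives followed up in concentration series; signal loss versus DMSO baseline.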

The target of assay [8] is human Neurokinin, NK2 Receptor, TACR2 (gene 6865) (UniProt P21452). Briefly: NVS_GPCR_hNK2: NovaScreen (NVS) G Protein-Coupled Receptor Assay for human Neurokinin, NK2 Receptor (AID 2283278).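 Further: actives reduce bound radioligand signal relative to DMSO baseline.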 The gist of the method:
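Radioligand binding on membranes from CHO cells expressing receptor, filter-based scintillation read 4 h after dosing. Initial duplicate screen at 25 uM, actives in concentration series; loss of signal versus DMSO.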

Assay [9] addresses bovine Estrogen Receptor (ER), ESR1 (gene 407238) (UniProt P49884). Briefly: NVS_NR_bER: NovaScreen (NVS) Nuclear Receptor Binding Assay for bovine Estrogen Receptor (ER) (AID 2283345).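 Further: actives lower the bound radioligand count which means they displace the ER ligand.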 In outline: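 Cell-free radioligand binding with bovine uterine membrane extracts, read 18 hours after dosing by scintillation counting. Loss of signal versus DMSO baseline indicates displacement. Primary screen run in duplicate at 25 uM, actives followed in concentration series.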

For assay [10], the target named is human Adenosine A2a Receptor (AdoRA2a), ADORA2A (gene 135) (UniProt P29274). Briefly: NVS_GPCR_hAdoRA2a: NovaScreen (NVS) G Protein-Coupled Receptor Assay for human Adenosine A2a Receptor (AdoRA2a) (AID 2283256). The gist of the method:
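HEK293-derived receptor preparation, radioligand displacement, 1.5 h, filtration + scintillation read. Loss of bound signal scored vs DMSO. Single-point 25 uM in duplicate first, then concentration-response for actives.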

For assay [11], the target named is rat Peripheral-type Benzodiazepine Receptor (PBR), Tspo (gene 24230) (UniProt P16257). As to the kind of experiment: NVS_MP_rPBR: NovaScreen (NVS) Membrane Protein Assay for rat Peripheral-type Benzodiazepine Receptor (PBR) (AID 2283335). The gist of the method:
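Single-concentration duplicate screening at 25 uM preceded concentration-series retesting of actives. Binding of a specific radioligand to rat kidney membrane PBR was read by filtration radiodetection after 1 h, with plate-wise positive and negative controls.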

Assay [12] has as its target guinea pig Opioid, Kappa 1 Receptor (OpiateK), OPRK1 (gene 100135587) (UniProt P41144). Briefly: NVS_GPCR_gOpiateK: NovaScreen (NVS) G Protein-Coupled Receptor Assay for guinea pig Opioid, Kappa 1 Receptor (OpiateK) (AID 2283252).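 Further: active means reduced radioligand binding relative to DMSO.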 In outline: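 Radioligand binding to kappa opioid receptor in guinea pig cerebellar membranes, read by filtration and scintillation at 2 h. Compounds first tested in duplicate at 25 uM, then actives in concentration series; signal loss fitted against DMSO.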

The target in assay [13] is human Peripheral-type Benzodiazepine Receptor (PBR), TSPO (gene 706) (UniProt P30536). As to the kind of experiment: NVS_MP_hPBR: NovaScreen (NVS) Membrane Protein Assay for human Peripheral-type Benzodiazepine Receptor (PBR) (AID 2283331).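 Further: hits reduce radioligand binding relative to DMSO baseline.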 The gist of the method:
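Cell-free binding to human colonic membrane preparations measured by filter-based scintillation counting after 1 h. Compounds first run at 25 uM in duplicate, then concentration series for actives; signal loss against DMSO baseline.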

Assay [14] deals with Muscarinic acetylcholine receptor M2 (Homo sapiens) (UniProt P08172). Briefly: NVS_GPCR_hM2: NovaScreen (NVS) G Protein-Coupled Receptor Assay for human Muscarinic, M2 Receptor (AID 2283273). The gist of the method: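 CHO-expressed human M2 receptor preparation, competitive displacement of a radioligand read by filter-based scintillation counting after 1 h. Single 25 uM duplicate screen, then concentration-response follow-up of actives; DMSO baseline.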

Assay [15] can be described thus: NVS_IC_rCaBTZCHL: NovaScreen (NVS) Ion Channel Assay for Calcium Channel, Type L, Benzothiazepine Site (CaBTZCHL) (AID 2283337). The gist of the method:
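Benzothiazepine-site binding was assessed in a tissue-derived, cell-free rat cortical membrane system. After 1.5 h exposure, radioactivity retained on filters was quantified by scintillation; positive and negative controls accompanied every plate.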

Assay [16] has as its target Sodium channel protein type 1 subunit alpha (Rattus norvegicus) (UniProt P04774). Briefly: NVS_IC_rNaCh_site2: NovaScreen (NVS) Ion Channel Assay for rat Sodium Channel, Site 2 (NaCh) (AID 2283322).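 Further: hit means loss of radioligand binding signal relative to DMSO so AC50 marks displacement.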 The gist of the method: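 Initial duplicate single-point testing at 25 uM, followed by concentration-response runs for actives. Binding of radioligand to rat forebrain membranes quantified after 1 h via filter-based radiodetection.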

Inconclusive results are not listed. The source made the active and inactive calls. How the source made its calls: active means hit-call score of the fitted dose curve at least 0.9, where 1 is the maximum; inconclusive means response in the unintended direction; inactive means score below 0.9.

Chain of bovine Estrogen Receptor (ER), ESR1 (gene 407238) (P49884 whole entry, looked up): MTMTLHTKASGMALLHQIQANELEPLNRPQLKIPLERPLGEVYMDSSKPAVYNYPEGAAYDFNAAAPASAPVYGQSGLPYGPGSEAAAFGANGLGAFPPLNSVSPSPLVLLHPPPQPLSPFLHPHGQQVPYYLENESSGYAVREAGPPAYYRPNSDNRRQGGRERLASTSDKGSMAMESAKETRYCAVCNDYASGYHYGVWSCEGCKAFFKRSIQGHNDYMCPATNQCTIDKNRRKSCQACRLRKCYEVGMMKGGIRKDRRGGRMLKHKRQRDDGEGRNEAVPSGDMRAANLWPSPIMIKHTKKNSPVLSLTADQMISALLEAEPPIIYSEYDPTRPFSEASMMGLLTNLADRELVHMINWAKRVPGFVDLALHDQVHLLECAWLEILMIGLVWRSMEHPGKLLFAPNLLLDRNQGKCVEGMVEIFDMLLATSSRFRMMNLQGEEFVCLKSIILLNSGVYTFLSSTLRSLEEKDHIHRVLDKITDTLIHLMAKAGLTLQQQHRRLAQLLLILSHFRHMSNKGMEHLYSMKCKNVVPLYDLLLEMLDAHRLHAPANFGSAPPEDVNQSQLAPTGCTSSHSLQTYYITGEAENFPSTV
Chain of human Adenosine A1 Receptor (AdoRA1), ADORA1 (gene 134) (P30542 whole entry, looked up): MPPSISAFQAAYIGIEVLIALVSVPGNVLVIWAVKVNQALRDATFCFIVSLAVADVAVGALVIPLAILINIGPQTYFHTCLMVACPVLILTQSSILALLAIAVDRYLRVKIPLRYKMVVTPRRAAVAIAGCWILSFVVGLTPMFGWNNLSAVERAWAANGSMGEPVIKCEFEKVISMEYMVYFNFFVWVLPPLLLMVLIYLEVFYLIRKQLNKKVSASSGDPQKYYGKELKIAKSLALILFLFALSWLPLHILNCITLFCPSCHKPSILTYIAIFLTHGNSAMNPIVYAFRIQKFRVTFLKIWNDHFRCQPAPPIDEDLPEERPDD
Chain of D(1A) dopamine receptor (Homo sapiens) (P21728 whole entry, looked up): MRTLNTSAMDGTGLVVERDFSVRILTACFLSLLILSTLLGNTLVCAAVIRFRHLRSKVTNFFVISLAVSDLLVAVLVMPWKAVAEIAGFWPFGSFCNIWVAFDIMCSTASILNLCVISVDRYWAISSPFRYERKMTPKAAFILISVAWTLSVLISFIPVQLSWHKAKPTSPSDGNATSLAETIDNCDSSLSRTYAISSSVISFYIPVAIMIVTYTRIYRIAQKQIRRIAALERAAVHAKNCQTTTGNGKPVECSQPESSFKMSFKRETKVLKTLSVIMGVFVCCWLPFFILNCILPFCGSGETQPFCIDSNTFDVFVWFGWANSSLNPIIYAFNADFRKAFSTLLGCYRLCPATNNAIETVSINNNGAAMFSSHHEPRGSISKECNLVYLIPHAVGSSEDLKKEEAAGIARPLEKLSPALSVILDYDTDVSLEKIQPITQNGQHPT
Chain of human Thromboxane A2 Receptor (TXA2), TBXA2R (gene 6915) (P21731 whole entry, looked up): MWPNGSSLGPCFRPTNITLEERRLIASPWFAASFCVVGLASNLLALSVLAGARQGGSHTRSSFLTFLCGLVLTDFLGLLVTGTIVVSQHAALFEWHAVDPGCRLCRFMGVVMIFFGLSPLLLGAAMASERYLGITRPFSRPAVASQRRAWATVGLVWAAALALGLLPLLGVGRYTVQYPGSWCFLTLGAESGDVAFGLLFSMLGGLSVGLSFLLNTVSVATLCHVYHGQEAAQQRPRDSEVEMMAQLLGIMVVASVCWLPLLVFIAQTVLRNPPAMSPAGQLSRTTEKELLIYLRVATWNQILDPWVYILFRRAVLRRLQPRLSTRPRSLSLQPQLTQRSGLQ
Chain of guinea pig Opioid, Kappa 1 Receptor (OpiateK), OPRK1 (gene 100135587) (P41144 whole entry, looked up): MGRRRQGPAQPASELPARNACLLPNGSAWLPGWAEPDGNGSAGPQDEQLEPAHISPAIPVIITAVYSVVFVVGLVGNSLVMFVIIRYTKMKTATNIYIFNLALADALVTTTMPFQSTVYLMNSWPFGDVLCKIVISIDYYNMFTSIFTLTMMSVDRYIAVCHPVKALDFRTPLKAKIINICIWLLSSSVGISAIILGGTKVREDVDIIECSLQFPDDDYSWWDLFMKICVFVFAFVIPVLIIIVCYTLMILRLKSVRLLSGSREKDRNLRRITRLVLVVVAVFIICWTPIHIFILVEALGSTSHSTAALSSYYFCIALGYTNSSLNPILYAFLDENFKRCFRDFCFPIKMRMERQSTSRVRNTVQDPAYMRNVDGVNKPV
Chain of human Neurokinin, NK2 Receptor, TACR2 (gene 6865) (P21452 whole entry, looked up): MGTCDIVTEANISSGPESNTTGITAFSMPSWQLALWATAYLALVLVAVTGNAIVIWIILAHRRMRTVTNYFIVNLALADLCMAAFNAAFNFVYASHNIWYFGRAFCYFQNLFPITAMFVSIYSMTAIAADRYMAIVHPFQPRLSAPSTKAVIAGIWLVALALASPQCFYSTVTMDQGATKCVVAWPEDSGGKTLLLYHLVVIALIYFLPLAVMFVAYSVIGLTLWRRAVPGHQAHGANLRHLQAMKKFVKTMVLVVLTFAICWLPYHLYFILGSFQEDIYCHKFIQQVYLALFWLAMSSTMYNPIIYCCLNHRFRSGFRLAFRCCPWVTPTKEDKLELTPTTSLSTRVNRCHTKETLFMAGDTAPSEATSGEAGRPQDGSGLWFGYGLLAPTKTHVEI
Chain of human Adenosine A2a Receptor (AdoRA2a), ADORA2A (gene 135) (P29274 whole entry, looked up): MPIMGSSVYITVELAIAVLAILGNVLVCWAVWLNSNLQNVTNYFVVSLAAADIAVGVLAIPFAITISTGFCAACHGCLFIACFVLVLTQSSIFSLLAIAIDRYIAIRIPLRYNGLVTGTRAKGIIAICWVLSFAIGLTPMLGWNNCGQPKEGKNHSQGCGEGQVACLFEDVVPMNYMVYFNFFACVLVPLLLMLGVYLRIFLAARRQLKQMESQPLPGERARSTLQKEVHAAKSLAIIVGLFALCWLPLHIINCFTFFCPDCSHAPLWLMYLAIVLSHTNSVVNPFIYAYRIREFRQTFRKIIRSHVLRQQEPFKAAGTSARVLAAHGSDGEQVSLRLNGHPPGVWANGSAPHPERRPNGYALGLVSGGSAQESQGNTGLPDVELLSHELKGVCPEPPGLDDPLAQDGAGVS
Chain of rat Peripheral-type Benzodiazepine Receptor (PBR), Tspo (gene 24230) (P16257 whole entry, looked up): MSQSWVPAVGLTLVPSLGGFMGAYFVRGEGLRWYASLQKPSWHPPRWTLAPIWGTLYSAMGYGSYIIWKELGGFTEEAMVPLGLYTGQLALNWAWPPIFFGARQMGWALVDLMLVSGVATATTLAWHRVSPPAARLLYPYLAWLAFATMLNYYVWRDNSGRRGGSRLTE
Chain of Muscarinic acetylcholine receptor M2 (Homo sapiens) (P08172 whole entry, looked up): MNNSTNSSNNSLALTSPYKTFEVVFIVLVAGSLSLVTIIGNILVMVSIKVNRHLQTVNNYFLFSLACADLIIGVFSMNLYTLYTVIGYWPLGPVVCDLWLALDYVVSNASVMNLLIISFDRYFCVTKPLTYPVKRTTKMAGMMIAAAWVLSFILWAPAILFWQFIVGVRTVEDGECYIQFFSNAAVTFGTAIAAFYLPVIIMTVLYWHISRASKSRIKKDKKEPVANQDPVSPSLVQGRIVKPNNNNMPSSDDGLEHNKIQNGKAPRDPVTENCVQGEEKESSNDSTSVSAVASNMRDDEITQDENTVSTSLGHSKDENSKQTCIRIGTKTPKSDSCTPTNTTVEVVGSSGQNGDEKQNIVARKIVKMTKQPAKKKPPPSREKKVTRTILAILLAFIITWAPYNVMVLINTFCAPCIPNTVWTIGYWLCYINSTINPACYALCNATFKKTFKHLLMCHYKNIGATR
Chain of human Peripheral-type Benzodiazepine Receptor (PBR), TSPO (gene 706) (P30536 whole entry, looked up): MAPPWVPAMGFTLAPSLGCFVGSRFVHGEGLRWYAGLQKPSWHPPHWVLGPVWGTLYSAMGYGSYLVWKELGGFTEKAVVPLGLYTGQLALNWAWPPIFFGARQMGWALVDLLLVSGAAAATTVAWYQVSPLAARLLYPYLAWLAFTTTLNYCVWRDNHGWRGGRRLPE
Chain of rat Gamma-Aminobutyric Acid Type A Receptor, Non-Selective (GABAR-NonSelective), Gabra1 (gene 29705) (P62813 whole entry, looked up): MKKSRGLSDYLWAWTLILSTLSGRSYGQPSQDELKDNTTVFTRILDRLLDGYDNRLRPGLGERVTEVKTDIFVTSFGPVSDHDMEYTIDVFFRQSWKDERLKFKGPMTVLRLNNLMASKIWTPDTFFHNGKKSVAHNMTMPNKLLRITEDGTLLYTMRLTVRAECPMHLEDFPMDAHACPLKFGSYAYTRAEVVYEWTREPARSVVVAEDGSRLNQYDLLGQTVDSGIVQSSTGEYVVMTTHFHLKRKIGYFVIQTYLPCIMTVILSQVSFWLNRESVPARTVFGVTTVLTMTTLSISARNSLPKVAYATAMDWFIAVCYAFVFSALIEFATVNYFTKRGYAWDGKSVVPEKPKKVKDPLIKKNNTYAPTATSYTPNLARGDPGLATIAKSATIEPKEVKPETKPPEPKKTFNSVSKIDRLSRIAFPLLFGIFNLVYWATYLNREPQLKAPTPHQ
Chain of human Neuropeptide Receptor Y1 (NPY1), NPY1R (gene 4886) (P25929 whole entry, looked up): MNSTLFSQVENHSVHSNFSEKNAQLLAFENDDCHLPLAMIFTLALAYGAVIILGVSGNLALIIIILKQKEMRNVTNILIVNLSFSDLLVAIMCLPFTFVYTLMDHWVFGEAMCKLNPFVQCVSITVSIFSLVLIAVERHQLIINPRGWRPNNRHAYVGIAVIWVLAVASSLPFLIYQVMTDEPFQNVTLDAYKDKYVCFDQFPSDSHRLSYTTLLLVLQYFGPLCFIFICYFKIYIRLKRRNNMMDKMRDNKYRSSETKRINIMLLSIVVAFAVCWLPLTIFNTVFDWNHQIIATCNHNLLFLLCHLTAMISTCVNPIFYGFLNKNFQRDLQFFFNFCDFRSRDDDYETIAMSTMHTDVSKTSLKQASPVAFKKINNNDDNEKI

`Clc1cccnc1`: in assay [1], the molecule was classed as inactive.

Take `C1CNCCN1`: the molecule was classed as inactive in [2] and in assay [3]. Moreover, the AC50 in assay [4] is 3.59 µM (active); in assay [5] it was 25 µM (active).

On to `CCCCCCCCCCCCCc1ccccc1`, for which the call in [6] and in assay [7] was inactive.

`CCOC(=O)/C=C\C(=O)OCC`: the call in assay [8], in [1] and in assay [9] was inactive.

As to `CC(C)=NNC(N)=S`, in assay [1], the call was inactive.

For `COC(=O)C=Cc1ccccc1`, the outcome in assay [7] was inactive.

On to `Oc1ccc(/C=C/c2cc(O)cc(O)c2)cc1`, for which the call in [6], in assay [1] and in [11] was inactive. Moreover, the concentration at half-maximal activity (AC50) in [10] is 17.9 µM (active); in assay [7] it was 25 µM (active); in assay [8] it was 0.835 µM (active); in [9], 25 µM (active).

Consider `CCOC(=O)C1=NN(c2ccc(Cl)cc2Cl)C(C)(C(=O)OCC)C1` (stereo unspecified), for which the figures for the concentration at half-maximal activity (AC50) in assay [12], in assay [13] and in assay [11] were 14.3 µM (active), 10.9 µM (active) and 9.42 µM (active), respectively. In [1], the result was inactive.

In the case of `CC(C)CCOCc1ccccc1`, the outcome in [7] was inactive.

For the molecule `CCCCCCCCC(CO)CCCCCC` (stereo unspecified), the call in assay [14] and in [15] was inactive.

`CC1=CC=C(C(C)C)CC1`: in assay [12], the molecule was classed as inactive.

On to `Nc1nc(N)nc(-c2ccccc2)n1`, for which the figures for the AC50 in assay [6] and in assay [10] were 6.11 µM (active) and 3.01 µM (active), respectively. Besides, the molecule was classed as inactive in assay [16] and in assay [9].

Consider `CCc1cccc(C)c1N(C(=O)CS(=O)(=O)O)C(C)COC` (stereo unspecified), for which, in assay [1], the call was inactive.

Consider `Oc1c(Cl)cc(Cl)c(Cl)c1Cl`, for which the molecule was called inactive in [1].

Take `Cc1c(O)cccc1O`: in assay [14], the molecule was classed as inactive.

`Cc1cc(C)c(C=O)c(C)c1`: the result in assay [7] was inactive.

Consider `C=C(C)C(=O)OCCCCCCCCCCCC`, for which the outcome in [7] was inactive.
